In PubChem BioAssay (NCATS):
Results filed as inconclusive are left out. Where a call stands in place of a potency, no number is given. Where a structure was tested more than once in an assay, its records may differ in their call. The source made the active and inactive calls. The call rests on the fitted dose curve; in most records, active means well fitted curve in the direction sought with a large enough effect; inconclusive means small, poorly fitted or top-dose-only effect, or another doubt; inactive means no such curve, though single readings can be large; an effect the other way counts as inactive or inconclusive.

Assays:
[1] = biological target: Glutathione peroxidase 1 (Homo sapiens) (UniProt P07203); assay: Primary qHTS Assay for Inhibitors of Recombinant Selenoprotein Glutathione Peroxidase 1 (GPX1) (AID 1845191); further: nearly all actives have a fitted effect of over 65% in size; further: potency means the concentration at half of the fitted maximal effect
In short: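 10 nM GPX1 + cpd, 30 min RT; start w/ 1 mM GSH, 0.5 mM cumene hydroperoxide, 0.5 mM NADPH, 100 nM GR, 0.01% BSA; buffer 50 mM Tris-HCl pH 7.5, 2 mM EDTA, 150 mM NaCl; Fl 340/450, 0 & 15 min.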

[2] = biological target: Phospholipid hydroperoxide glutathione peroxidase GPX4 (Homo sapiens) (UniProt P36969); assay: Primary qHTS Assay for Inhibitors of Recombinant Selenoprotein Glutathione Peroxidase 4 (GPX4) (AID 1845192); further: nearly all actives have a fitted effect of over 65% in size; further: potency means the concentration at half of the fitted maximal effect
In short: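 NADPH consumption, followed by fluorescence at 340/450 nm between 0 and 15 min, reports GPX4 activity via coupled glutathione reductase (100 nM). Enzyme 200 nM was pre-exposed to compound 30 min; 0.5 mM cumene hydroperoxide and 1 mM GSH served as substrates.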

[3] = biological target: Metallo-beta-lactamase type 2 (Klebsiella pneumoniae) (UniProt C7C422); assay: qHTS to identify inhibitors of the New Delhi Metallo-beta-lactamase (NDM): assay validation screen against the NCATS LOPAC Collection (AID 1794843); further: series mostly up to about 38 µM
In short: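 Absorbance at 485 nm from nitrocefin turnover (50 uM solution added), read at plateau, gives the read-out. Compounds in DMSO were incubated first with 2 nM final NDM-1 in pH 7.0 HEPES buffer containing 1 uM ZnSO4 and 0.01% Tween20.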

Sequence of Phospholipid hydroperoxide glutathione peroxidase GPX4 (Homo sapiens) (P36969 whole entry, looked up): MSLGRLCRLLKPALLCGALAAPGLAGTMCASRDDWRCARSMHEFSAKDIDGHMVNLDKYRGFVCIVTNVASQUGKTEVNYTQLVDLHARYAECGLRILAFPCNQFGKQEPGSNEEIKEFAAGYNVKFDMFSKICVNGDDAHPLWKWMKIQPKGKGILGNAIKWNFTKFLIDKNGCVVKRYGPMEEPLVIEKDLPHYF
Sequence of Glutathione peroxidase 1 (Homo sapiens) (P07203 whole entry, looked up): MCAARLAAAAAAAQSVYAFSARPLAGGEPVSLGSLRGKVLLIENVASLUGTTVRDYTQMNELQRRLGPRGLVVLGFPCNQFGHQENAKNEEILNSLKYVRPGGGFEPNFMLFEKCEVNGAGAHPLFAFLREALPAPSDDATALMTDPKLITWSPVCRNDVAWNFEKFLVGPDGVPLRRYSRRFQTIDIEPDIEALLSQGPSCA
Sequence of Metallo-beta-lactamase type 2 (Klebsiella pneumoniae) (C7C422 whole entry, looked up): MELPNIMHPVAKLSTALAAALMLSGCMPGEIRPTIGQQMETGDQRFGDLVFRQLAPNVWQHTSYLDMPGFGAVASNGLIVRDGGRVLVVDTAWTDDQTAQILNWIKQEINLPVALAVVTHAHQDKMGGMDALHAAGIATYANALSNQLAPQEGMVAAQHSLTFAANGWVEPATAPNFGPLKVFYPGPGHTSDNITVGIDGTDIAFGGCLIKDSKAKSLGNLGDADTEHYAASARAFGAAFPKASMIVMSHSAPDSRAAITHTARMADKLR

Compound | Potency [1] | Potency [2] | outcome [3]
O=C(NC[C@H](O)CO)c1ccncc1Nc1ccc(I)cc1F | inactive | inactive | 
CCC[C@H](Nc1nc(-c2ccc(NC(=O)NCC)c(OC)c2)ncc1C)c1cccnc1 | inactive |  | 
COc1cccc(OC)c1-c1cc(C(=O)NC2(C(=O)O)C3CC4CC(C3)CC2C4)nn1-c1ccnc2cc(Cl)ccc12 (stereo not given) | inactive | inactive | 
O=C(O)Cc1cccc(OCCCN(Cc2cccc(C(F)(F)F)c2Cl)CC(c2ccccc2)c2ccccc2)c1 | inactive |  | 
C[C@@H](O)[C@H]1C(=O)N2C(C(=O)OCOC(=O)C(C)(C)C)=C(SC3CN(C4=NCCS4)C3)[C@H](C)[C@H]12 | inactive | inactive | 
C=CCc1cccc(C=NNC(=O)CN2CCN(Cc3ccccc3)CC2)c1O | inactive | inactive | inactive
Cc1ccc(NC(=O)c2ccc(CN3CCN(C)CC3)cc2)cc1Nc1nc(-c2cccnc2)cs1 | inactive | inactive | 
CC(NCCc1ccc(O)cc1)C(O)c1ccc(O)cc1 (stereo not given) | inactive | inactive | 
O=[N+]([O-])c1ccc(Nc2ccccc2-c2ccccc2)c2nonc12 | inactive | inactive | 
Cn1cc(-c2ccc3nnc(Sc4ccc5ncccc5c4)n3n2)cn1 | inactive | inactive | 
CC[C@@H]([C@H](C)O)n1ncn(-c2ccc(N3CCN(c4ccc(OCC5CO[C@@](Cn6cncn6)(c6ccc(F)cc6F)C5)cc4)CC3)cc2)c1=O (stereo not given in full) | inactive | inactive | 
O=C(O)c1ccc(O)c2ncc(N3CCOCC3)cc12 | inactive | inactive | 
COc1ccc(CCN(C)CCCOc2ccc(S(=O)(=O)c3[nH]c4ccccc4c3C(C)C)cc2)cc1OC | inactive | inactive | 
Clc1ccc(COC(Cn2ccnc2)c2ccc(Cl)cc2Cl)c(Cl)c1 (stereo not given) | inactive | inactive | 
O=C(O)C1=CC(O)C(O)[C@H](O)C1 (stereo not given in full) | inactive | inactive | 
CCCCC[C@H](O)C=C[C@H]1[C@H](O)CC(=O)[C@H]1CC=CCCCC(=O)O | inactive | inactive | 
CC[C@H](C=C[C@@H](C)[C@H]1CC[C@H]2[C@@H]3CC=C4C[C@@H](O)CC[C@]4(C)[C@@H]3CC[C@]12C)C(C)C | inactive | inactive | 

Compound | Potency [1] | Potency [2] | outcome [3]
CC1=C(CC(=O)O)c2cc(F)ccc2C1=Cc1ccc(S(C)=O)cc1 (stereo not given) | inactive | inactive | 
CN1CCN(c2ncc(-c3cc(Cl)cc(Cl)c3Cl)c(N)n2)CC1 | inactive | inactive | 
Cc1nc(C(=O)NCC(=O)O)c(O)c2ccc(Oc3ccccc3)cc12 | inactive | inactive | 
COC1CCC(C(=O)c2ccc3nc4c(cc3c2)CCCO4)CC1 (stereo not given) | inactive | inactive | 
O=C1CCCC(=O)C1C(=O)c1ccc(C(F)(F)F)cc1[N+](=O)[O-] | inactive | inactive | 
CCCC1OC2C[C@@H]3[C@H]4CCC5=CC(=O)C=C[C@]5(C)[C@H]4C(O)C[C@]3(C)[C@]2(C(=O)CO)O1 (stereo not given in full) | inactive | inactive | 
COc1cc(F)c(C(C)C)cc1-c1ccc(C(F)(F)F)cc1CN1C(=O)O[C@H](c2cc(C(F)(F)F)cc(C(F)(F)F)c2)[C@@H]1C | inactive | inactive | 
CCCCCCCCCCCCCC(=O)N[C@H](CO)[C@H](O)c1ccc([N+](=O)[O-])cc1 | inactive | inactive | 
COc1ccnc(CS(=O)c2nc3ccc(OC(F)F)cc3[nH]2)c1OC (stereo not given) | 9.04 µM (active) and inactive | 16.1 µM (active) | 
CCCCc1ccc(NS(=O)(=O)c2ccc(C)c(C(=O)N3CCN(c4cccc(C)c4C)CC3)c2)cc1 | inactive | inactive | 
Cc1ccc(S(=O)(=O)Nc2nc3ccccc3nc2Nc2ccc3nsnc3c2)cc1 | inactive | inactive | 
C#CCN(C)CC1=Cc2ccccc2Oc2ccccc21 | inactive | inactive | 
CC[C@]1(O)C[C@H]2CN(CCC3=c4ccccc4=N[C]3[C@@](C(=O)OC)(c3cc4c(cc3OC)N(C)[C@H]3[C@@](O)(C(N)=O)[C@H](O)[C@]5(CC)C=CCN6CC[C@]43[C@@H]65)C2)C1 | inactive | inactive | 
COc1cc2ncn(-c3cc(OCc4ccccc4S(C)(=O)=O)c(C#N)s3)c2cc1OC | inactive | inactive | 
NC[C@H]1O[C@H](O[C@@H]2[C@@H](O)[C@@H](O[C@H]3O[C@H](CO)[C@@H](O)[C@H](N)[C@@H]3O)[C@H](N)C[C@@H]2N)[C@H](O)[C@@H](O)[C@H]1O | inactive | inactive | 
OC(c1cc(C(F)(F)F)nc2c(C(F)(F)F)cccc12)C1CCCCN1 (stereo not given) | inactive | inactive | 
